Inconclusive results are not listed. Entries that show only a call come without a potency. Activity calls are given as the source filed them. Calls come from the whole dose curve; as a rule, active = well fitted activation curve with a large enough effect in the repeat runs; inconclusive = weak or mixed curves; inactive = no such curve, though single readings can be large or run the other way.

This experiment in a line: qHTS assay for small molecules that induce genotoxicity in human embryonic kidney cells expressing luciferase-tagged ATAD5 (AID 651632). Note: nearly all actives have a fitted effect of over 15% in size. To be noted: HEK293T ATAD5-luciferase induction, 16 h; series mostly up to 83.3 µM. In a few lines: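 Increased luciferase signal from ATAD5-tagged reporter cells indicates DNA-damage-driven ATAD5 induction. HEK293T cells are treated for 16 hr at 37C before detection with Amplite.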
On the technique in general: In qHTS, concentration-response curves come from the screen itself.
For `COc1nc(C)nc(NC(=O)NS(=O)(=O)c2ccccc2OCCCl)n1`, the Potency result is “inactive”.
Turning to `CCCCNC(=S)NCCCC`, the Potency result was “inactive”.
On to `CC(C)(C)c1cccc(O)c1`, for which the Potency entry is “inactive”.
On to `O=C1CCC(C2CCCCC2)CC1`, for which the Potency entry was “inactive”.
Regarding `COC(=O)c1ccc2cc(C(=O)OC)ccc2c1`, the Potency result is “inactive”.
In the case of `CCCc1c2oc(C(=O)O)cc(=O)c2cc2c(=O)cc(C(=O)O)n(CC)c12` it was “inactive”.
As to `CC(CNC1CCCCC1)OC(=O)c1ccccc1` (configuration not stated), the Potency result was “inactive”.
For the compound `CC(C)OC(C)C`, the Potency entry was “inactive”.
As to `OCCN(CCO)c1ccccc1`, the Potency result is “inactive”.
As for `O=C(C(Cl)Cl)N1CCOC12CCCCC2`, the Potency entry was “inactive”.
In the case of `CCCCCCCCCC#N` it was “inactive”; in that of `CCOC(=O)C(Br)c1ccccc1` (configuration not stated), “inactive”; in that of `C[C@@H](N)C(=O)O`, “inactive”.
With `O=C1N(c2ccccc2)c2ccccc2C1(Cc1ccncc1)Cc1ccncc1`, the Potency result is “inactive”.
Turning to `Cc1ccsc1C(=CCCN1CCC[C@@H](C(=O)O)C1)c1sccc1C`, the Potency result is “inactive”.
The result for `C=CCc1cc(OC)c(O)c(C(=O)NCCO)c1` reads “inactive”; that for `CCc1cc(Cl)c(OC)c(C(=O)NC[C@@H]2CCCN2CC)c1O`, “inactive”.
As for `CCCCOc1cc(C(=O)NCCN(CC)CC)c2ccccc2n1`, the Potency entry was “inactive”.
The result for `CCC(=O)O[C@]1(C(=O)SCF)[C@H](C)C[C@H]2[C@@H]3C[C@H](F)C4=CC(=O)C=C[C@]4(C)[C@@]3(F)[C@@H](O)C[C@@]21C` reads “inactive”; that for `NNS(=O)(=O)c1ccc(Oc2ccc(S(=O)(=O)NN)cc2)cc1`, “inactive”; that for `CN(CC1(C)CCCO1)S(=O)(=O)c1ccc(Cl)c(S(N)(=O)=O)c1` (configuration not stated), “inactive”.
Consider `CCCCCOc1ccc(C2SC(=O)NC2=O)cc1OCC` (configuration not stated), for which the Potency entry was “inactive”.

Source of the values: PubChem BioAssay (Tox21).
